This note sets out measurements from PubChem BioAssay AID372 (MTDP, 2006).

As a reminder, the inhibition is the relative decrease from the control value, in per cent.

Molecules are shown by their SMILES. Hit rate of the full screen: of about 100,000 compounds, about 770 (0.77%) were called active. Only a selection was taken, and actives are over-represented in it overall. Values without a mark were called inactive. Rule as the data show it: active = inhibition above about 50%; inactive = the rest.

This assay addresses Gag-Pol polyprotein (Human immunodeficiency virus type 1 group M subtype B (isolate HXB2)) (UniProt P04585). Briefly: RNase H inhibition, HIV 1 Gag Pol polyprotein, FRET biochemical assay, screening (AID 372). The settings on record: HIV-1 RT RNase H, FRET RNA/DNA substrate fluorescence; at 10 µM; active compounds read high.
In the case of `COc1ccccc1-c1c(C(F)(F)F)oc2c(CN(C)C)c(O)ccc2c1=O`, the inhibition was 24%. To `NC(=O)C1CCN(C2CC(=O)N(c3ccc(Cl)cc3)C2=O)CC1` (stereo not given) belongs 12%; to `CCCOC(=O)c1ccc(NC(=O)c2ccc([N+](=O)[O-])o2)cc1`, 7%. With `CS(=O)(=O)N(CC(O)Cn1c2ccccc2c2ccccc21)c1ccc(Br)cc1` (stereo not given) the figure was 1%; with `O=C(Cc1ccc(Cl)cc1)Nc1ccc2oc(-c3ccc(Cl)cc3)nc2c1`, 29%. To `COc1cc(S(=O)(=O)Oc2ccc(OCc3ccccc3)cc2)ccc1Cl` belongs 5%. Turning to `O=C1N=c2ccc(Cl)cc2=C1c1sc(=O)n(-c2ccccc2)c1O`, the inhibition was 42%.

Turning to `C=CCN(CC=C)CC(O)CN1C(=O)NC(C)(C)C1=O` (stereo not given), the inhibition was 3%.

On to `COc1ccc(N2C(=O)/C(=C/c3cccn3-c3ccccc3)C(=O)NC2=S)cc1`, for which the inhibition was 54% (active). With `CCOc1cc(/C=C2\SC(=S)NC2=O)ccc1OCCOc1ccccc1Cl` the figure was 43%; with `CC(C)(C)c1ccc(C(=O)Nc2ccc(NC(=O)c3sc4ccccc4c3Cl)cc2)cc1`, 24%; with `Cc1ccc2nc(-c3ccc(C)c(NC(=S)NC(=O)c4cccc(Br)c4)c3)oc2c1`, 22%. `O=C(O)/C=C\C(=O)N/N=C/c1ccccc1`: the inhibition is 4%. Regarding `CCOc1ccccc1NC(=O)CCCN1C(=O)/C(=C/c2ccc(C)cc2)SC1=S`, the inhibition was 27%. With `COc1ccc(N2C(=O)/C(=C/c3ccc(-c4ccc([N+](=O)[O-])c(C)c4)o3)SC2=S)cc1` the figure was 64% (active); with `Cc1ccc2nc(-c3ccc(C)c(NC(=O)c4ccc5ccccc5c4)c3)oc2c1`, 19%; with `Cc1cc2nn(-c3ccccc3)nc2cc1NC(=O)c1ccc(Cl)cc1Cl`, 41%. With `Cc1ccc2cc(C3=C/C(=C\c4c(Cl)cccc4Cl)C(=O)O3)ccc2c1` the figure was 6%; with `COc1ccccc1CC(=O)Nc1ccc(Br)c(C)c1`, 59% (active); with `Cc1ccccc1N1C(=O)/C(=C\c2cn(CC(=O)Nc3ccccc3)c3ccccc23)C(=O)NC1=S`, 26%.

As for `Cc1nnc(SCC(=O)NC(C)c2ccccc2)[nH]c1=O` (stereo not given), the inhibition is 0%. With `COc1cc(/C=C2\SC(=S)NC2=O)cc(Br)c1OC(C)=O` the figure was 4%.

With `COc1ccc(CCN(C)C2CC(=O)N(c3ccc(F)cc3)C2=O)cc1OC` (stereo not given), the inhibition was 0%.

Regarding `O=C(Nc1nccs1)c1sc2ccccc2c1Cl`, the inhibition is 7%. In the case of `O=c1cc2oc3cc(O)c(O)cc3c(-c3ccccc3[N+](=O)[O-])c-2cc1O`, the inhibition is 69% (active). To `Cc1ccc(S(=O)(=O)Nc2cc(C)c(O)c(S(=O)(=O)c3ccc(C)cc3)c2)cc1` belongs 18%; to `COc1cc(C=O)ccc1OCCCOc1ccc([N+](=O)[O-])cc1Cl`, 29%; to `CCCOC(=O)C1=C(C)NC(=O)NC1c1cccc2ccccc12` (stereo not given), 4%. To `N#C/C(=C/c1ccccc1OS(=O)(=O)c1ccccc1)c1ccc([N+](=O)[O-])cc1` belongs 16%; to `O=C(COc1ccc(Br)cc1Cl)NCc1cccnc1`, 0%. With `COc1cccc(C(=O)Nc2ccc(-c3cnc(-c4ccc(NC(=O)c5cccc(OC)c5)cc4)nc3)cc2)c1` the figure was 50% (active); with `C=CCc1cccc(/C=N/c2nc3ccccc3n2CCC)c1O`, 17%. On to `Cc1nnc(NC(=O)Cc2ccc(Br)cc2)s1`, for which the inhibition was 3%.

Turning to `Cc1ccc(C(=O)NCc2ccco2)cc1`, the inhibition was 0%. To `COc1cccc(OCCOC(=O)Nc2ccc(Cl)c(Cl)c2)c1` belongs 50% (active); to `Cc1oc2ccc(OCc3ccc([N+](=O)[O-])cc3)cc2c1C(=O)OC(C)C`, 13%; to `CC(=O)N1CCN(C2=NC(=O)/C(=C/c3ccc(O)cc3)S2)CC1`, 10%.

As to `O=C1C(=O)N(c2ccccc2)C(c2ccc([N+](=O)[O-])cc2)/C1=C(/O)c1ccccn1` (stereo not given), the inhibition was 0%. With `Cc1cc(/C=C2/SC(=S)NC2=O)c(C)n1-c1cccc(Cl)c1`, the inhibition was 8%. Regarding `CCOC(=O)c1c(NC(=O)c2cc(OC)c(OC)c(OC)c2)sc(C(=O)Nc2ccc(OC)cc2OC)c1C`, the inhibition is 15%.

In the case of `COc1ccc(/C=C/C(=O)Nc2c(C(C)C)cccc2C(C)C)cc1Br`, the inhibition was 7%.

In the case of `O=C(Nc1ccc2oc(-c3ccc(Br)cc3)nc2c1)c1ccc(Cl)c([N+](=O)[O-])c1`, the inhibition was 58% (active). With `Cc1ccc(N2NC(=O)/C(=C/c3cc(I)cc(I)c3O)C2=O)cc1` the figure was 0%. For the compound `CCOc1ccccc1N1COc2ccc3ccccc3c2C1`, the inhibition is 14%. Take `CCN(CC)c1ccc(/C=N/NC(=O)CCC(=O)Nc2cccc(Cl)c2C)c(O)c1`: the inhibition is 6%. For the compound `Cc1nnc(C)n1/N=C/c1ccc(O)c(O)c1`, the inhibition was 44%. For `Cc1ccc(/C=C2\C(=O)NC(=S)N(c3ccc(Br)cc3C)C2=O)o1`, the inhibition was 24%.

`O=C(/C=C/c1ccco1)Nc1ccc2nn(-c3ccc(Cl)cc3)nc2c1`: the inhibition was 50% (active). To `NS(=O)(=O)c1ccc(CNC2CC(=O)N(CCc3ccccc3)C2=O)cc1` (stereo not given) belongs 9%; to `O=C1NC(=S)N(c2cccc(Cl)c2Cl)C(=O)/C1=C/c1ccc(Cl)cc1`, 10%; to `N/C(Cc1ccc([N+](=O)[O-])cc1)=N\OC(=O)c1ccc([N+](=O)[O-])cc1`, 6%. With `O=C(N/N=C/c1ccc(OC(=O)c2ccc(Br)cc2)cc1)c1cccc([N+](=O)[O-])c1` the figure was 50% (active). With `COc1cc(C=Nc2cccc(Cl)c2C)ccc1OC(C)=O` the figure was 11%; with `O=C(O)C1Nc2c(I)cccc2C2C=CCC12` (stereo not given), 30%. As to `O=C(CSc1nc2ccccc2o1)c1ccc(-c2ccccc2)cc1`, the inhibition was 14%. Regarding `O=C(COc1ccc(Cl)cc1Br)Nc1ccc2c(c1)OCCO2`, the inhibition is 36%. For `CCOC(=O)c1ccc(NC(=O)Nc2nc(-c3ccccc3)cs2)cc1`, the inhibition is 0%. Consider `Cc1ccc(N(CC(=O)N/N=C/c2cccc(Cl)c2)S(=O)(=O)c2ccc(F)cc2)cc1`, for which the inhibition was 13%. With `O=C(O)c1c[nH]c2ccc(Br)cc2c1=O` the figure was 13%; with `CCN(CC)CCOc1c(C)cc(Cl)cc1Cl`, 0%; with `O=C(Oc1ccc2oc(=O)sc2c1)c1ccccc1`, 6%. Consider `O=C(O)c1ccc2c3c(cccc13)C(=O)N(c1ccccc1)C2=O`, for which the inhibition is 21%.

For the compound `Cc1ccc(N(CC(=O)NCc2cccnc2)S(=O)(=O)c2ccc(F)cc2)cc1`, the inhibition was 2%. With `Cc1ccc2[nH]c(=O)c(C(=O)/C=C\c3ccccc3)c(-c3ccccc3)c2c1` the figure was 45%; with `COc1cc(/C=C2\C(=O)N(c3ccc(S(N)(=O)=O)cc3)N=C2C)cc(Br)c1OCc1ccccc1`, 16%. Take `Cc1ccc2[nH]c(=O)c(C(=O)/C=C/c3ccccc3Cl)c(-c3ccccc3)c2c1`: the inhibition is 55% (active). Consider `Cc1ccc(NS(=O)(=O)c2cc(Cl)ccc2Cl)c(Br)c1`, for which the inhibition was 51% (active).

In the case of `CC(C)OC(=O)c1c(NC(=O)c2ccc([N+](=O)[O-])cc2Cl)sc2c1CCCCC2`, the inhibition was 31%.

On to `Cc1cc(C)c(S(=O)(=O)Nc2cc(Br)c(O)c3ccccc23)c(C)c1`, for which the inhibition is 18%.

Consider `CCCCNCCCCCCOc1ccc(Cl)cc1Cl`, for which the inhibition is 10%. Turning to `COc1ccc(-c2nc3ccccc3o2)cc1NC(=S)NC(=O)c1ccccc1C`, the inhibition was 53% (active). With `CCOc1cc(C(=O)Nc2ccc(NC(=O)c3cc4ccccc4o3)c(OC)c2)cc(OCC)c1OCC` the figure was 11%. With `O=C(/C=C/c1ccco1)/C=C/c1ccc(-c2ccc(Cl)c(Cl)c2)o1` the figure was 52% (active); with `Fc1ccc(-c2nnc(-c3ccc(Br)o3)o2)cc1`, 6%; with `Nc1ccc(-c2nc3cc(Cl)cc(Cl)c3o2)cc1`, 22%. In the case of `Cc1cc(Cl)ccc1OC(=O)c1ccc(Cl)cc1`, the inhibition was 51% (active). Consider `CCC(Oc1ccccc1)C(=O)Nc1cc(Cl)ccc1OC` (stereo not given), for which the inhibition is 56% (active). As for `N#C/C(=C/Nc1cc(Cl)cc(Cl)c1)c1nc(-c2ccc3c(c2)OCO3)cs1`, the inhibition was 39%. To `CCOC(=O)c1c(NC(=O)CSc2nccn2C)sc2c1CCCC2` belongs 0%; to `CCOc1ccc(/C=C/c2c([N+](=O)[O-])c(=O)n(C)c(=O)n2C)cc1`, 16%. Take `Cc1ccc(C(=O)Nc2ccc3oc(-c4ccccc4Cl)nc3c2)cc1[N+](=O)[O-]`: the inhibition is 55% (active). Take `Cc1ccc(-c2nc3ccccc3c(=O)[nH]2)cc1`: the inhibition was 7%.

As to `COc1ccc(C(=O)Nc2ccc(S(=O)(=O)Nc3ncccn3)cc2)cc1OC`, the inhibition is 0%. As to `CCN1C(=O)c2cccc3c(NC(=O)c4cc([N+](=O)[O-])ccc4Cl)ccc1c23`, the inhibition was 5%. For the compound `O=C(Cc1csc(-c2ccccc2)n1)Nc1nccs1`, the inhibition was 0%. To `Cc1nc(SCC(=O)c2ccc(O)c(O)c2)c(C#N)c(CC(C)C)c1C(N)=O` belongs 51% (active). With `COc1ccc(C(=O)NC(=S)Nc2ccc3oc(-c4ccccc4C)nc3c2)cc1Cl` the figure was 25%. With `COc1cc(/C=C2\SC(=Nc3ccc(C)c(Cl)c3)NC2=O)ccc1C` the figure was 56% (active); with `CCOc1ccccc1C=Nn1c(-c2ccc(Cl)cc2Cl)n[nH]c1=S`, 15%. For the compound `COc1ccc(NC(=O)CN(c2c(C)n(C)n(-c3ccccc3)c2=O)S(=O)(=O)c2ccccc2)cc1`, the inhibition was 4%. Take `Cc1c(NC(=O)COc2ccc(Cl)cc2Cl)cccc1[N+](=O)[O-]`: the inhibition was 15%. To `COC(=O)Cn1cc(/C=C2\C(=O)NC(=S)N(c3cccc(Cl)c3)C2=O)c2ccccc21` belongs 4%; to `CCN1C(=O)/C(=C2\SC(=O)N(Cc3ccccc3)C2=O)c2ccccc21`, 59% (active); to `Cc1ccccc1OCC(=O)Nc1cccc(-c2nc3cc(Cl)ccc3o2)c1C`, 15%. To `Cc1ccc(C(=O)NC(=S)Nc2cc(Cl)cc(Cl)c2)cc1C` belongs 50% (active); to `Nc1nonc1C(=Nc1ccccc1)NOCc1ccc(Cl)cc1Cl`, 32%; to `COc1ccc(OC)c(/C=C2\C(=O)NC(=S)N(c3ccc(Br)cc3)C2=O)c1`, 12%.

For the compound `Cc1cc(C)c(C#N)c(SCC(=O)c2ccc(O)c(O)c2)n1`, the inhibition is 70% (active).

`CCOC(=O)CNC(=O)c1ccc([N+](=O)[O-])cc1`: the inhibition was 4%. As to `CN1C(=O)NC(=O)/C(=C/c2ccc(-c3cc([N+](=O)[O-])ccc3Cl)o2)C1=O`, the inhibition is 20%. Turning to `CCCSc1nc2ccccc2c(=O)n1CC1CCCCC1`, the inhibition is 1%.

For the compound `c1ccc(NC2=Nc3cccc4cccc2c34)cc1`, the inhibition was 12%. With `Nc1cc(=O)[nH]c(SCC(=O)c2ccc(O)c(O)c2)n1` the figure was 8%. Regarding `COc1ccc(OS(=O)(=O)c2cc(Cl)c(Cl)cc2Cl)cc1`, the inhibition is 31%. To `Cc1ccc2oc(-c3cccc(NC(=O)/C=C/c4ccco4)c3)nc2c1` belongs 6%; to `CC1=CC(=O)C=C/C1=N\S(=O)(=O)c1ccc(C)cc1`, 32%. To `COc1ccc2c(c1)-c1c(ssc1=S)C(C)(C)N2C(=O)c1ccccc1OC` belongs 60% (active). To `O=C(COc1ccc(Br)cc1Cl)Nc1ccc2c(c1)OCCO2` belongs 50% (active); to `O=C(O)CCC(=O)N1N=C(c2c(-c3ccccc3)c3cc(Cl)ccc3[nH]c2=O)CC1c1ccc([N+](=O)[O-])cc1` (stereo not given), 18%. Take `O=C(Nc1ccc(-c2ccc(NC(=O)c3ccccc3Cl)c(Cl)c2)cc1Cl)c1ccccc1Cl`: the inhibition was 51% (active).
